Several values for one entry are separate records, joined by “and”; a condition that tells them apart may be missing. Equal entries are not always repeated. Inconclusive results are not listed. The source holds several records for some structures; these can differ, active in one and inactive in another. Activity calls are given as the source filed them. The calls were made as follows, unless noted: active = hit-call score of the fitted dose curve at least 0.9, where 1 is the maximum; inactive = score below 0.9.
Experiments:
[1] = BSK_3C_TissueFactor: BioMAP Diversity Plus: 3C Assay for Tissue Factor Biomarker Activity (AID 2282997); conditions: BioMAP 3C HUVEC, tissue factor biomarker readout; actives raise or lower the signal
Summary of the method: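 ELISA read-out of Tissue Factor levels on human umbilical vein endothelium collected 24 h after chemical dosing. Gain or loss of signal was fitted relative to DMSO.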

[2] = BSK_3C_VCAM1: BioMAP Diversity Plus: 3C Assay for Vascular cell adhesion molecule 1 (VCAM1) Biomarker Activity (AID 2282999); conditions: BioMAP 3C HUVEC, VCAM1 ELISA, cytokine-stimulated; actives raise or lower the signal
Summary of the method: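 Endothelial cells from human umbilical vein are treated with test chemical. At 24 h, VCAM-1 is measured by ELISA, and responses in either direction are fitted relative to DMSO.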

[3] = BSK_4H_Eotaxin3: BioMAP Diversity Plus: 4H Assay for Eotaxin 3 Biomarker Activity (AID 2283000); conditions: primary human endothelial cells (HUVEC); actives raise or lower the signal
Summary of the method: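 Chemicals were added to human umbilical vein endothelium cultures, and Eotaxin-3 was quantified by ELISA at 24 h. Values were derived by bidirectional fitting with DMSO serving as negative control and activity baseline.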

[4] = read-out: Intercellular Adhesion Molecule 1 (ICAM1), ICAM1 (gene 3383); experiment: BSK_3C_ICAM1: BioMAP Diversity Plus: 3C Assay for Intercellular Adhesion Molecule 1 (ICAM1) Biomarker Activity (AID 2283003); conditions: primary human endothelial cells (HUVEC); actives raise or lower the signal
Summary of the method: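 Primary human umbilical vein endothelial cells in the BioMAP 3C system were exposed to chemicals for 24 h, then ICAM-1 was quantified by ELISA. Activity was fitted bidirectionally against the DMSO negative control baseline.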

[5] = biological target: human Retinoic Acid Receptor beta (RARb), RARB (gene 5915) (UniProt P10826); experiment: ATG_RARb_TRANS: Attagene TRANS-FACTORIAL HepG2 Assay for human Retinoic Acid Receptor beta (AID 2283004; active = hit-call score of the fitted dose curve at least 0.9, where 1 is the maximum)
Chain of human Retinoic Acid Receptor beta (RARb), RARB (gene 5915) (P10826 whole entry, looked up): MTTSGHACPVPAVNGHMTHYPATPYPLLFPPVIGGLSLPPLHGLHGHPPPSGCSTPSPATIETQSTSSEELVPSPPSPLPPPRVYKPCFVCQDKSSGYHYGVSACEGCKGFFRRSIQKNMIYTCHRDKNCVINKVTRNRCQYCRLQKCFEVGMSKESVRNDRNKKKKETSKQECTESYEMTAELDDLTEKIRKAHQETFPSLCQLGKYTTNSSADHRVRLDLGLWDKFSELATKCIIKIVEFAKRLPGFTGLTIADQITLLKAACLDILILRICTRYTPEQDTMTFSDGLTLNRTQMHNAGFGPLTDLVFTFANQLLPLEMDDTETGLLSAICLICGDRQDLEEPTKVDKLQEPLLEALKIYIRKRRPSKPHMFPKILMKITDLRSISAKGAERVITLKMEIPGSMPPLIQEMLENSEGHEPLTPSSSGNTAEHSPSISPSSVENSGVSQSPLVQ
Summary of the method: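 Transient transfection of HepG2 with multiple reporter units → chemical dosing, 24 h → total RNA isolation → RT with oligo(dT) → reporter-specific PCR, 6-FAM primer extension, HpaI digest → capillary electrophoresis. Positive direction vs DMSO control.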

[6] = read-out: Urokinase-type plasminogen activator receptor (uPAR), PLAUR (gene 5329); experiment: BSK_4H_uPAR: BioMAP Diversity Plus: 4H Assay for Urokinase-type plasminogen activator receptor (uPAR) Biomarker Activity (AID 2283030); conditions: primary human endothelial cells (HUVEC); actives raise or lower the signal
Summary of the method: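 Cell-surface uPAR ELISA signal, measured 24 h after dosing human umbilical vein endothelial cells, was analyzed with bidirectional fitting relative to DMSO. Parallel SRB staining of total protein tracked overt cytotoxicity.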

[7] = read-out: Vascular endothelial growth factor receptor 2 (Homo sapiens) (UniProt P35968); experiment: BSK_4H_VEGFRII: BioMAP Diversity Plus: 4H Assay for Vascular endothelial growth factor receptor 2 (VEGFR2) Biomarker Activity (AID 2283031); conditions: primary human endothelial cells (HUVEC); actives raise or lower the signal;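 as to AC50: cell-surface VEGFR2 protein level quantified by ELISA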
Summary of the method: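 ELISA read-out of VEGFRII in primary human umbilical vein endothelium, taken 24 h after chemical treatment. Responses are expressed relative to DMSO, with bidirectional fitting.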

[8] = read-out: Macrophage colony-stimulating factor (MCSF), CSF1 (gene 1435); experiment: BSK_CASM3C_MCSF: BioMAP Diversity Plus: CASM3C Assay for Macrophage colony-stimulating factor (MCSF) Biomarker Activity (AID 2283044); conditions: primary human coronary artery smooth muscle cells; actives raise or lower the signal;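 also: M-CSF protein amount quantified by ELISA after 24 h exposure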
[9] = read-out: Low-density lipoprotein receptor (LDLR), LDLR (gene 3949); experiment: BSK_CASM3C_LDLR: BioMAP Diversity Plus: CASM3C Assay for Low-density lipoprotein receptor (LDLR) Biomarker Activity (AID 2283045); conditions: primary human coronary artery smooth muscle cells; actives raise or lower the signal;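 also: LDLR protein level on the cell surface quantified by ELISA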
[10] = read-out: Monokine induced gamma interferon (MIG), CXCL9 (gene 4283); experiment: BSK_CASM3C_MIG: BioMAP Diversity Plus: CASM3C Assay for Monokine induced gamma interferon (MIG) Biomarker Activity (AID 2283048); conditions: primary human coronary artery smooth muscle cells; actives raise or lower the signal;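 also: MIG protein level measured by ELISA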
[11] = read-out: Tissue Factor, F3 (gene 2152); experiment: BSK_CASM3C_TissueFactor: BioMAP Diversity Plus: CASM3C Assay for Tissue Factor Biomarker Activity (AID 2283052); conditions: primary human coronary artery smooth muscle cells; actives raise or lower the signal;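 also: cell surface tissue factor protein level read by ELISA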
[12] = read-out: Monokine induced gamma interferon (MIG), CXCL9 (gene 4283); experiment: BSK_hDFCGF_MIG: BioMAP Diversity Plus: hDFCGF Assay for Monokine induced gamma interferon (MIG) Biomarker Activity (AID 2283063); conditions: primary human foreskin fibroblasts; actives raise or lower the signal
Summary of the method: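 Chemicals were added to primary human foreskin fibroblast cultures, which were sampled 24 h later. MIG levels were then quantified by ELISA and responses fitted in both directions relative to DMSO.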

[13] = read-out: E-selectin (Homo sapiens) (UniProt P16581); experiment: BSK_LPS_Eselectin: BioMAP Diversity Plus: LPS Assay for Eselectin Biomarker Activity (AID 2283077); conditions: primary human HUVEC with PBMC; actives raise or lower the signal
Summary of the method: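 Primary human vascular co-culture (endothelium plus PBMC) was dosed with chemical, then E-selectin quantified by ELISA at 24 h. Endpoint values derive from bidirectional curve fitting relative to DMSO.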

[14] = read-out: Interleukin-8 (IL8), CXCL8 (gene 3576); experiment: BSK_LPS_IL8: BioMAP Diversity Plus: LPS Assay for Interleukin-8 (IL8) Biomarker Activity (AID 2283078); conditions: primary human HUVEC with PBMC; actives raise or lower the signal
Summary of the method: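 Readout is IL-8 by ELISA, taken 24 h after compounds were added to LPS-stimulated endothelial/PBMC co-cultures. Both increases and decreases relative to DMSO control were scored through bidirectional fitting.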

[15] = read-out: Monocyte Chemoattractant Protein-1 (MCP1), CCL2 (gene 6347); experiment: BSK_LPS_MCP1: BioMAP Diversity Plus: LPS Assay for Monocyte Chemoattractant Protein-1 (MCP1) Biomarker Activity (AID 2283081); conditions: primary human HUVEC with PBMC; actives raise or lower the signal;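 as to AC50: secreted MCP-1 protein quantified by ELISA in culture supernatant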
Summary of the method: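 Human endothelial–PBMC co-cultures were dosed with chemical, then LPS-driven MCP-1 levels were quantified by ELISA at 24 h. Activity in either direction was fitted versus DMSO negative control.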

[16] = read-out: Tissue Factor, F3 (gene 2152); experiment: BSK_LPS_TissueFactor: BioMAP Diversity Plus: LPS Assay for Tissue Factor Biomarker Activity (AID 2283084); conditions: primary human HUVEC with PBMC; actives raise or lower the signal
Summary of the method: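 ELISA signal for cell-surface Tissue Factor (CD142) was read 24 h after compound dosing of an LPS-stimulated human endothelial–PBMC primary co-culture. Gain or loss of signal was scored relative to DMSO.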

CD40, CD40 (gene 958) = experiment: BSK_SAg_CD40: BioMAP Diversity Plus: SAg Assay for CD40 Biomarker Activity (AID 2283088); conditions: primary human HUVEC with PBMC; actives raise or lower the signal
Summary of the method: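 Compounds were dosed onto a human primary endothelial–PBMC co-culture, and after 24 h CD40 was quantified by ELISA using a fluorescence signal. Activity in either direction was fitted relative to DMSO.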

[17] = read-out: E-selectin (Homo sapiens) (UniProt P16581); experiment: BSK_SAg_Eselectin: BioMAP Diversity Plus: SAg Assay for Eselectin Biomarker Activity (AID 2283091); conditions: primary human HUVEC with PBMC; actives raise or lower the signal
Summary of the method: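 Co-culture: HUVEC + PBMC. Dose compound; 24 h. ELISA for E-selectin. Bidirectional fit vs DMSO.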

[18] = read-out: Interleukin-8 (IL8), CXCL8 (gene 3576); experiment: BSK_SAg_IL8: BioMAP Diversity Plus: SAg Assay for Interleukin-8 (IL8) Biomarker Activity (AID 2283094); conditions: primary human HUVEC with PBMC; actives raise or lower the signal
Summary of the method: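 Human umbilical vein endothelial cells co-cultured with peripheral blood mononuclear cells; IL-8 measured by ELISA 24 h after chemical dosing. Bidirectional concentration-response fitting used DMSO as negative control and activity baseline.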

[19] = biological target: Retinoic acid receptor RXR-alpha (Homo sapiens) (UniProt P19793); experiment: OT_NURR1_NURR1RXRa_0480: Odyssey Thera (OT) 8-hour HEK293T Protein Complementation Assay for Nurr1/retinoid X receptor (RXR) (AID 2283385; active = hit-call score of the fitted dose curve at least 0.9, where 1 is the maximum)
Chain of Retinoic acid receptor RXR-alpha (Homo sapiens) (P19793 whole entry, looked up, the tested form may be a part): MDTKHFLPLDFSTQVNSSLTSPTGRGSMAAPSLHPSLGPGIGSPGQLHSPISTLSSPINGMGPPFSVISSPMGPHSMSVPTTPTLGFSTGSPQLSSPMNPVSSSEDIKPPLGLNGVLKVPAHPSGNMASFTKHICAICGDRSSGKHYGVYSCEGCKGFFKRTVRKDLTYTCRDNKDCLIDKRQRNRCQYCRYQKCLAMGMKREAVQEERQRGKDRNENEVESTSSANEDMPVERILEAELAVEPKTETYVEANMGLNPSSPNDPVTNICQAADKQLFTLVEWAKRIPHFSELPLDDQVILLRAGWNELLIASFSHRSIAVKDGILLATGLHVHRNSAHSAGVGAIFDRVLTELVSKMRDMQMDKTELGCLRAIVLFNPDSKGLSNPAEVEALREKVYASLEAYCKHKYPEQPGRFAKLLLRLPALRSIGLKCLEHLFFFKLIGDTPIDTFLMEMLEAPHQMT
Summary of the method: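 HEK293T cells expressing Nurr1 and RXRα fused to reporter fragments were dosed with compound for 8 hours. Complex formation was read as fluorescence intensity and analysed as gain of signal against DMSO as baseline.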

Measured: AC50

Chain of E-selectin (Homo sapiens) (P16581 whole entry, looked up): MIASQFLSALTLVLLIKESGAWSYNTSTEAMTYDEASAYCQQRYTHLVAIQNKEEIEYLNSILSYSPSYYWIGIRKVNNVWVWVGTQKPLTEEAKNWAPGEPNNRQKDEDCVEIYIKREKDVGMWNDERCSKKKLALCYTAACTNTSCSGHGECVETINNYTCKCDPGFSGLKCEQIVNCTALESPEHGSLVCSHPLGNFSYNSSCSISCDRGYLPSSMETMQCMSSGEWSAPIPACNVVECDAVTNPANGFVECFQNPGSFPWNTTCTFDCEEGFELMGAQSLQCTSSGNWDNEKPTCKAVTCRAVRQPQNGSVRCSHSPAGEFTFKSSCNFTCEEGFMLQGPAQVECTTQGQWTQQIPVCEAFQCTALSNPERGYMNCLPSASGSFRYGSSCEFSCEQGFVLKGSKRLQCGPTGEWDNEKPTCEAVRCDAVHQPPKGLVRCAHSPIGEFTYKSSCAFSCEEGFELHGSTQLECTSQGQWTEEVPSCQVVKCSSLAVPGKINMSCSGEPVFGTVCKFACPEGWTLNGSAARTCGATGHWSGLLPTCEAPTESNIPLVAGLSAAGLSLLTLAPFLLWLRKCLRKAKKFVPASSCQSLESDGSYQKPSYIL

CCC(C)=NO
inactive: [1] | [2] | [3] | [4] | [5] | [6] | [7] | [8] | [9] | [10] | [11] | [12] | [13] | [14] | [15] | [16] | CD40, CD40 (gene 958) | [17] | [18] | [19]

CCCCCCC(O)CCCCCCCCCCC(=O)OC (centres undefined)
inactive: [1] | [2] | [3] | [4] | [5] | [6] | [7] | [8] | [9] | [10] | [11] | [12] | [13] | [14] | [15] | [16] | CD40, CD40 (gene 958) | [17] | [18]

Cc1cc(O)cc(C)c1Cl
inactive: [19]

CCCCCC[C@@H](O)C/C=C\CCCCCCCC(=O)O
inactive: [19]

Cc1ccnc(N)c1
inactive: [5]

CCCCCC1CCCC(=O)O1 (centres undefined)
inactive: [5]

O=C(OCc1ccccc1)c1ccccc1
inactive: [19]

COC(=O)/C=C\C(=O)OC
active: [17] 9.12 µM
inactive: [1] | [2] | [3] | [4] | [6] | [7] | [8] | [9] | [10] | [11] | [12] | [13] | [14] | [15] | [16] | CD40, CD40 (gene 958) | [18]

CC[N+](CC)(CC(=O)Nc1c(C)cccc1C)Cc1ccccc1
inactive: [1] | [2] | [3] | [4] | [6] | [7] | [8] | [9] | [10] | [11] | [12] | [13] | [15] | [16] | CD40, CD40 (gene 958) | [17] | [18] | [19]
active: [14] 0.182 µM

O=C(C(=O)c1ccccc1)c1ccccc1
inactive: [1] | [2] | [3] | [4] | [6] | [7] | [8] | [9] | [10] | [11] | [12] | [13] | [15] | [16] | CD40, CD40 (gene 958) | [17] | [18]
active: [14] 0.0917 µM

CN(C)CCC(c1ccc(Cl)cc1)c1ccccn1 (centres undefined)
inactive: [1] | [2] | [3] | [4] | [6] | [7] | [8] | [9] | [10] | [11] | [12] | [13] | [14] | [15] | [16] | CD40, CD40 (gene 958) | [17] | [18]

C[Si](C)(C)O[Si](C)(C)O[Si](C)(C)C
inactive: [19]

O=C(O)c1ccccc1C(=O)O
inactive: [5]

COc1ccc(C(=O)c2ccccc2O)c(O)c1
inactive: [2] | [4] | [6] | [7] | [8] | [9] | [11] | [12] | [13] | [14] | [15] | [16] | CD40, CD40 (gene 958) | [17]
active: [1] 20 µM and 17.9 µM | [3] 10 µM and 14.4 µM | [6] 10.2 µM | [10] 20 µM and 16.1 µM | CD40, CD40 (gene 958) 29.9 µM | [18] 29.5 µM and 24.6 µM

CCCCC(CC)COC(=O)C=Cc1ccc(OC)cc1 (centres undefined)
inactive: [2] | [4] | [6] | [7] | [8] | [9] | [10] | [11] | [13] | [14] | [15] | [16]
active: [1] 5.17 µM and 7.14 µM | [3] 24.2 µM and 18.9 µM | [7] 31.7 µM | [10] 32.4 µM | [11] 6.67 µM | [12] 12 µM and 10.2 µM | [13] 13.2 µM | [14] 12.9 µM | [15] 32.3 µM | [16] 7.72 µM | CD40, CD40 (gene 958) 32.1 µM and 31.9 µM | [17] 25.9 µM and 18.8 µM | [18] 23.5 µM and 36.7 µM

— PubChem BioAssay (EPA / NIEHS)
